# In the library only some 3.8% were active in any assay of this set; here they are far more common.
# CR mimetic SO: lowers age-related superoxide in aged yeast cells. S. cerevisiae aged cells, superoxide DHE fluorescence; stronger effect = lower value. 330,000 tested, 0.18% active. superoxide response (% of plate mean), % at 10 µM;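 active means superoxide response under a set limit, about three screen SD below normal, cut at about 65% in these data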;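 further: yeast aged for seven days with compound at 30 °C before DHE staining; 100% = average MFI of all compound-treated wells on the plate with controls excluded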
# NLRP3 yeast inh: NALP3 inhibition in yeast; inhibition, % at 10 µM; AID 2825; Yeast reconstituted NLRP3/ASC/caspase-1, beta-gal luminescence, 24 h; 330,000 tested, 0.39% active;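 active means inhibition of 50% or more; inactive means inhibition below 50%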;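 further: plate controls were induced DMSO wells for no effect and uninduced yeast grown without galactose for full effect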
# tim23-1 inh: inhibits growth of tim23-1 mutant yeast; 330,000 tested, 1.3% active; S. cerevisiae tim23-1 growth, BacTiter-Glo luminescence, 24 h; inhibition, % at 20 µM;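 active means growth inhibition of the mutant yeast at or above 50%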;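 further: temperature-sensitive mutant grown at 25 °C; plate controls were DMSO-treated mutant yeast for no effect and medium wells lacking yeast for full effect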
# TIM10 inh: growth inhibitors of TIM10 yeast strain | S. cerevisiae TIM10 strain growth, BacTiter-Glo luminescence, 24 h | inhibition, % at 10 µM | 330,000 tested, 1.4% active;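 active means inhibition of 40% or more at the single tested concentration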;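 further: wild-type TIM10 isogenic control strain grown at permissive 25 °C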
# tim10-1 inh: growth inhibitors of tim10-1 mutant yeast; S. cerevisiae tim10-1 ts strain growth, BacTiter-Glo, 24 h; inhibition, % at 20 µM; 330,000 tested, 2.2% active;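 active means inhibition of at least 40%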;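 further: mutant grown at 25 °C; 0% = DMSO wells with yeast and 100% = wells holding no yeast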
# tim10-1 conf: tim10-1 yeast growth inhibition, confirmed; inhibition, % at 20 µM; shares compounds with tim10-1 inh; S. cerevisiae tim10-1 ts strain growth, BacTiter-Glo, 24 h; AID 463213; 7,400 tested, 56% active;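 active means inhibition of yeast growth at or above a set limit in either of two repeat tests at 20 µM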;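 further: tim10-1 mutant grown at permissive 25 °C to find synthetic lethal compounds; 0% = DMSO yeast wells and 100% = medium wells without yeast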
# * hit, by the source's call; nt = no result given.
SMILES,CR mimetic SO,NLRP3 yeast inh,tim23-1 inh,TIM10 inh,tim10-1 inh,tim10-1 conf
COc1ccc(C(C(=O)NC2CCCC2)N(C(=O)c2ccoc2C)c2ccc(C)c(C)c2)cc1 (stereo unspecified),100,-11,24,35,41*,17
COc1ccccc1NC1CCCCC1NS(=O)(=O)c1ccc(C)cc1 (stereo unspecified),nt,-5,38,7,48*,-9
O=C(NNS(=O)(=O)c1ccc(F)cc1)c1cc2ccccc2cc1O,106,14,13,5,-2,nt
OC(CNCCc1ccc(C(F)(F)F)cc1)COc1ccc2ccccc2c1 (stereo unspecified),110,27,-94,7,48*,-7
O=C(/C=C1\NC2(CCCC2)Cc2ccccc21)C(=O)N/N=C/c1ccc(O)c(O)c1,98,14,19,4,7,nt
CCOc1ccc(OCCC(=O)OC(C)C(=O)Nc2ccc(C(C)=O)cc2)cc1 (stereo unspecified),110,3,22,5,32,nt
N#CC1(Nc2cccc(Br)c2)C(=O)Nc2ccccc21 (stereo unspecified),101,14,37,39,42*,38*
Cc1ccc(Cl)cc1N1CCN(C(=O)CN(c2ccccc2)S(=O)(=O)N(C)C)CC1,114,8,20,11,25,nt
O=C(N/N=C1\C2CN3CCN(C2)CC1(c1ccccc1)C3)Nc1ccccc1,88,9,0,1,5,nt
CCn1c(C)c(C)c2cc(C(=O)N3CCc4ccccc4C3)ccc21,96,9,47,27,48*,1
CCCCc1nnc2c(N(C)S(=O)(=O)c3ccc(C)cc3)nc3ccccc3n12,111,8,-16,-17,-5,nt
COc1ccc(NC(=O)c2sc3nc(N4CCOCC4)c4c(c3c2N)CC(C(C)C)OC4)c(OC)c1 (stereo unspecified),94,15,1,-5,43*,4
COc1ccc(-c2oc3ncnc(NCCCN4CCOCC4)c3c2-c2ccc(OC)cc2)cc1,88,-1,48,29,41*,23
CC1(C)OC(=O)N(c2ccccc2)C12C=Cc1c(ccc3ccccc13)O2 (stereo unspecified),94,-2,-9,23,43*,7
CCNC(=S)Nc1ccc(N(c2ccccc2)C(C)C)cc1,86,10,19,5,42*,28
CC1C/C(=N\NC(=S)NC(C)C)CC(C)(C)C1 (stereo unspecified),89,22,22,32,39,nt
CC(=O)Nc1ccc(SCC(=O)Nc2cc(C(C)(C)C)nn2-c2ccccc2)cc1,82,0,18,8,21,nt
O=C(NCc1cccs1)c1cccn2c(=O)c3sccc3nc12,84,4,-1,-12,-6,nt
O=C(CCNc1ccccc1)c1cccc([N+](=O)[O-])c1,89,7,19,13,24,nt
COc1cc2c(cc1OC)CN(S(=O)(=O)c1ccccc1F)CC2,107,12,30,0,32,nt
O=S(=O)(c1ccccc1)N1CCN(Cc2ccccc2C(F)(F)F)CC1,143,23,20,12,40*,6
CCC(COC(=O)Nc1cccc(C)c1)NC(=O)OCC(C)C (stereo unspecified),97,25,18,-4,6,nt
CCn1c(Cc2ccccc2)nnc1SC(C)C(=O)NC1CC1 (stereo unspecified),84,2,15,10,5,nt
Clc1ccccc1/C=C/c1ccnc2ccccc12,84,28,37,13,44*,26
O=c1c(Cc2ccc(Cl)cc2Cl)c(O)ccn1Cc1ccc(Cl)cc1,100,-4,33,10,11,nt
SMILES,CR mimetic SO,NLRP3 yeast inh,tim23-1 inh,TIM10 inh,tim10-1 inh,tim10-1 conf
CCCN(CC(=O)Nc1ccccc1OC)C(=O)CCC(=O)c1ccc(Cl)s1,90,12,18,9,11,nt
NC(=O)N/N=C/c1c(O)ccc2oc3c(c12)CCCC3,110,10,2,19,12,nt
CCCNC(=O)CCn1cc(-c2ccc(OC)cc2)nc1-c1ccncc1,96,9,-6,-3,-4,nt
Cc1ccccc1NC1=C(Cl)C(=O)OC1OC(=O)c1ccccc1C (stereo unspecified),95,12,39,35,40*,16
COc1ccc(C)cc1NC(=O)c1ccc(CN2CCN(c3ccccc3)CC2)cc1,86,34,36,21,46*,30
O=C(COC(=O)/C=C/c1cccc(Cl)c1)Nc1c(F)cccc1F,101,21,-3,-7,-4,nt

# Compound activity (PubChem)
